# Screening data (PubChem)
# Many of the other results were omitted from the sample, so hits are more common in it than they were.
# HT1080 IDH1KD tx: qHTS for induction of synthetic lethality in tumor cells producing 2HG: qHTS for the HT-1080-IDH1KD cell line. HT-1080 IDH1 knockdown viability, ATP luminescence, 48 h. Potency, µM (highest dose often 46.1 µM), for the others: at the highest dose activity, negative = toxicity, most hits filed as cytotoxic. 2% of 360,000 active. AID 686971, 2013;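 note: potency is the fitted concentration of half-maximal effect; 0% = DMSO wells and -100% = cell-free medium wells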
#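 Viability of IDH1-knockdown HT-1080 fibrosarcoma cells was assessed by CellTiter-Glo after 48 h at 37 °C with titrated compound; concentration-effect curves were classified by fit quality and response size.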
# TDP1 cell CPT: qHTS for Inhibitors of human tyrosyl-DNA phosphodiesterase 1 (TDP1): qHTS in cells in presence of CPT | 12% of 420,000 active | chicken DT40 Tdp1-/-;hTDP1 cells + 20 nM CPT, ATP luminescence, 48 h | Potency, µM (titrated, usually from 46.2 µM), for inactives: at the highest dose activity change, negative = growth inhibition, usual class: inhibitors; note: potency is the fitted concentration of half-maximal effect; nearly all actives have a fitted effect of over 55% in size
#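 Cell growth measured by CellTiter-Glo luminescence after a minimum 48 h, 37 C compound exposure with 20 nM CPT in Tdp1-knockout DT40 cells stably expressing hTDP1, seeded 400/well; qHTS titration format.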
# IL-1B inflam inh: qHTS for Inhibitors of Inflammasome Signaling: IL-1-beta AlphaLISA Primary Screen; 4.7% of 360,000 active; activity change, % at 57.5 µM; THP-1 LPS/ATP IL-1B secretion, AlphaLISA, 16 h; stronger effect = lower value; in the data active = activity change below about -50%; inconclusive = mostly about -30% to -49%
#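 Secreted IL-1B measured by AlphaLISA bead assay after 16 h compound exposure of THP-1 cells; compounds (final up to 57.5 uM) added 1 h before LPS (250 ng/mL) and ATP (1.25 mM) stimulation; lower signal means less secretion.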
# DT40 TDP1 no CPT: qHTS for Inhibitors of human tyrosyl-DNA phosphodiesterase 1 (TDP1): qHTS in cells in absence of CPT; DT40 Tdp1-/- hTDP1 cells, no CPT, ATP luminescence, 48 h; Potency, µM (highest dose often 46.2 µM), without a hit: at the highest dose activity change, negative = growth inhibition, actives largely listed as inhibitors; 15% of 420,000 active; AID 686978, 2013; note: potency is the fitted concentration of half-maximal effect; nearly all actives have a fitted effect of over 55% in size
#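 Camptothecin absent (DMSO only). Human TDP1-complemented DT40 knockout cells, 400 cells/well, 37 °C for minimum 48 hr; ATP measured via CellTiter-Glo, 30 min dark incubation, luminescence.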
# 12-LOX inh: Primary qHTS assay for inhibitors of human arachidonate 12S-lipoxygenase (ALOX12): Round 2; Polyunsaturated fatty acid lipoxygenase ALOX12 (Homo sapiens), P18054; purified 12hLO, xylenol orange hydroperoxide absorbance; Potency, µM (top dose mostly 108 µM), for the others: at the top dose activity change, negative = inhibition, usual class: inhibitors; 1.1% of 580,000 active; AID 1671190, 2021; note: potency is the fitted concentration of half-maximal effect
# Target sequence (P18054 whole entry, looked up): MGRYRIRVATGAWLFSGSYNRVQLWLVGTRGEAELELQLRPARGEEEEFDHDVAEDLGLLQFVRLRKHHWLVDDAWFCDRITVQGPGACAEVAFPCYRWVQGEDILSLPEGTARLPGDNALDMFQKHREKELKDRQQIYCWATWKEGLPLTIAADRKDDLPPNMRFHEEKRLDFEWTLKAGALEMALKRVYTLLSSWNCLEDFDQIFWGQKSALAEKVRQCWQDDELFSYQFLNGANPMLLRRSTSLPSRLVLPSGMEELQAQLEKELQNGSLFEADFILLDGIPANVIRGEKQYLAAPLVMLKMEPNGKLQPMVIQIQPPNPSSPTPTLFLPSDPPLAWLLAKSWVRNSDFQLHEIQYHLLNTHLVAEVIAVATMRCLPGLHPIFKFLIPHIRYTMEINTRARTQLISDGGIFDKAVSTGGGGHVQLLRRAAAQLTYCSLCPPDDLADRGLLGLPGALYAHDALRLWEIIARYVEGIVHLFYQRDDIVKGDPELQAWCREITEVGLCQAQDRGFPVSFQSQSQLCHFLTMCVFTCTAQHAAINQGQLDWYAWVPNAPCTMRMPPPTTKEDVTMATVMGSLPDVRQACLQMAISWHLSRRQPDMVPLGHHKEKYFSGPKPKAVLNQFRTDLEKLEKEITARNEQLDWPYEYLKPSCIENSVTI
#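 Hydroperoxide product was detected by ferrous iron/xylenol orange as the 573 to 405 nm absorbance ratio. Arachidonic acid at 40 uM (final) was turned over for 30 min at room temperature by 150 nM human 12hLO, pH 7.0 Hepes buffer, after 15 min compound preincubation.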
# HT1080NT lethal: qHTS for induction of synthetic lethality in tumor cells producing 2HG: qHTS for the HT-1080-NT fibrosarcoma cell line. HT-1080-NT fibrosarcoma viability, CellTiter-Glo ATP luminescence, 48 h. Potency, µM (highest dose often 46.1 µM), inactives show at the highest dose activity, negative = less viability, actives largely listed as cytotoxic. 1.6% of 360,000 active. AID 686970, 2013;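 note: NT is the 2HG producing partner of a matched IDH1 knockdown line; potency is the fitted concentration of half-maximal effect; 0% = DMSO-treated cells and -100% = media-only wells without cells; nearly all actives have a fitted effect of over 55% in size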
#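 HT-1080-NT; 750 cells/well; 5% FBS RPMI; 48 h compound, 37 degrees C; CellTiter-Glo luminescence; curve fitting and curve-class assignment.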
# An asterisk follows results filed as active; ? = inconclusive; . = no result given; [ ] = dose if it differs, or a comment. Unless noted, calls come from the whole dose curve; as a rule, active = well fitted curve in the direction sought with a large enough effect; inconclusive = small, poorly fitted or top-dose-only effect, or another doubt; inactive = no such curve, though single readings can be large; an effect the other way counts as inactive or inconclusive. Unless noted, % is set by controls: 0 for no effect and ±100 for the full control effect.
SMILES,HT1080 IDH1KD tx,TDP1 cell CPT,IL-1B inflam inh,DT40 TDP1 no CPT,12-LOX inh,HT1080NT lethal
CCc1ccc(NC(=S)NC2CC3CCCC(C2)N3Cc2cccs2)cc1 (stereo not given),?,18µM*,-90*,?,?,?
S=C1NC2=C(CCCC2=C2SCCCS2)C(c2ccccc2)N1 (stereo not given),12%,?,-5,?,14µM*,0%
O=S(=O)(c1ccc(N=C2NN=C(c3cc(F)ccc3F)CS2)cc1)N1CCOCC1,16µM*,8.2µM*,-76*,6.5µM*,?,?
COc1ccc(C2CC(c3ccccc3)=NN2S(=O)(=O)c2ccc(C)cc2)c(OC)c1 (stereo not given),6%,8.2µM*,-6,7.3µM*,0%,5%
COc1cc(-c2nc3cnccn3c2NC(C)(C)CC(C)(C)C)ccc1O,-12%,?,0,?,?,-5%
Cc1ccc(Cl)cc1NC(=O)CC(O)(C(F)(F)F)C(F)(F)F,?,18µM*,-83*,?,-9%,20µM*
Cc1noc2c(-c3ccncc3)cc(-c3cccs3)nc12,.,.,.,.,8%[176 µM],.
O=C(CSc1nc2ccccc2s1)C12CC3CC(CC(C3)C1)C2,.,.,.,.,-13%,.
Oc1ccc(Br)cc1/C=N/c1nc(C23CC4CC(CC(C4)C2)C3)cs1,.,.,.,.,-22%,.
CN(C)c1cc(N2CCCC(NC(=O)Cc3ccccc3F)C2)ncn1 (stereo not given),.,.,.,.,11%,.
CN1CCN(c2oc(-c3ccc(S(=O)(=O)N4CCCCC4)cc3)nc2C#N)CC1,.,.,.,.,-6%,.
CCOC(=O)c1sc(Nc2nc3c(OC)cccc3s2)nc1C,.,.,.,.,-4%,.
Cc1nnc(C)n1/N=C/c1cc(Br)cc(Br)c1O,?,-3%,25,-7%,?,?
CCOC(=O)N1CCN(Cc2ccc3c(c2)CN(C(=O)c2cc(-c4ccccc4)no2)CCO3)CC1,.,?,.,23µM*,-1%,.
Cc1ccc(-c2ccc(/C=C3/NC(=O)NC3=O)o2)cc1[N+](=O)[O-],-14%,?,-8,21µM*,-28%,-10%
COc1cc([N+](=O)[O-])cc(/C=N/NC(=O)c2cccnc2)c1O,-2%,?,-3,?,0%,0%
COc1cc(OC)cc(C2=Cc3ccccc3C(CC(C)=O)N2c2ccc(C#CC3(N)CCCCC3)cc2)c1 (stereo not given),13µM*,?,-19,?,0%,15µM*
CC(C)Oc1cccc(C(=O)C2CCCN(Cc3cnc(N4CCCC4)s3)C2)c1 (stereo not given),-21%,?,?,?,-1%,-24%
CC(=O)Nc1ccc(NC(=O)COC(=O)c2c(C)nn(-c3ccccc3)c2C)cc1,-1%,?,-2,?,-35%,-3%
N=c1ccn(Cc2ccccc2Cl)cc1,-16%,5.2µM*,-6,4.6µM*,-1%,0%
COC(=O)[C@]12C[C@H](CC(=O)N3CCN(C(=O)c4ccco4)CC3)C(=O)N(Cc3ccc4c(c3)OCO4)C1=C[C@H](C(C)(C)C)O[C@@H]2C,.,.,.,.,0%,.
Cc1noc(C)c1COC(=O)CCN1c2ccccc2Sc2ccccc21,-8%,?,-16,21µM*,0%,1%
CNC(=O)NC(=O)CN(C)Cc1cccc(C#N)c1,.,.,.,.,12%,.
CCOC(=O)c1[nH]c(C)c(/C(O)=C2\C(=O)C(=O)N(CCCN3CCOCC3)C2c2cccs2)c1C (stereo not given),21µM*,24%,9,-11%,68%,9.2µM*
COc1ccc(N2CCN(c3oc(Cc4ccccc4)nc3C#N)CC2)cc1,?,?,-7,13µM*,-35%,-4%
SMILES,HT1080 IDH1KD tx,TDP1 cell CPT,IL-1B inflam inh,DT40 TDP1 no CPT,12-LOX inh,HT1080NT lethal
Cc1ccc(/C=N/Nc2nc3ccccc3s2)o1,-10%,?,?,?,?,-8%
CC1(C(=O)Nc2ccc(Cl)c(Cl)c2)CCN1Cc1cc2ccccc2o1 (stereo not given),2%,-14%,0,-24%,-1%,18%
Nn1c(SCC(=O)NCCc2ccccc2)nnc1-c1ccco1,.,.,.,.,25%,.
Cc1cn2c(=O)c(S(=O)(=O)Nc3ccc(F)cc3F)c(C)nc2s1,.,-20%,.,?,-21%,.
Cc1cc(O)c2c(CN3CCN(C(c4ccccc4)c4ccccc4)CC3)cc(=O)oc2c1,.,.,.,.,27%,.
COc1cc(NC(=O)C2=C(N3CCOCC3)/C(=C/c3ccc(Cl)cc3)CC2)cc(OC)c1OC,-21%,6.5µM*,8,7.3µM*,-1%,-26%
COc1ccc(NC(=O)Cn2c(-n3nc(C)cc3C)nc(C)cc2=O)cc1,.,.,.,.,-4%,.
Cc1cccc(OCC(=O)Nc2ccc3c(c2)nc(CCN2CCC(C)CC2)n3C)c1,-16%,?,-64*,?,1%,-19%
CC(N)C(=O)NC(C(=O)NC(C)C(=O)Nc1cccc2ccccc12)C(C)C (stereo not given),8%,-17%,30,-5%,-16%,0%
COc1cc(OC)c2c(-c3cccc(-c4ccc(C(F)(F)F)cc4)c3)cc(=O)oc2c1,3%,4.6µM*,115,2.6µM*,?,7%
N#Cc1ccc(C(=O)N2C[C@@H]3C[C@H](C2)c2ccc(-c4cc5ccccc5s4)c(=O)n2C3)cc1,.,.,.,.,10%,.
Cc1oc2ccc(NS(=O)(=O)c3ccc(C(C)(C)C)cc3)cc2c1C(=O)Nc1ccccc1,-25%,?,?,18µM*,6%,-16%
COc1ccc(CNc2ncnc3c2[nH]c2cc(OC)c(OC)cc23)cc1,?,?,-95*,?,417%,-15%
CSc1ccccc1C(=O)NC(C)C,.,.,.,.,19%,.
Cc1noc([C@H]2CCN(C(=O)c3ccc4ccccc4n3)C[C@H]2NC(=O)C2CC2)n1,.,.,.,.,18%,.
NC(=O)c1nnn(Cc2cc(Cl)c(C(=O)c3ccc(Cl)cc3)c(Cl)c2)c1N,4.1µM*,4.6µM*,0,16µM*,?,9.2µM*
N#Cc1ccc(S(=O)(=O)N2CCOCCNC(=O)[C@H]3CCCC[C@H]32)cc1,.,.,.,.,6%,.
COC(=O)c1ccc(/C=N/Nc2nc(-c3ccc(C)cc3)cs2)cc1,10%,-7%,23,-27%,.,22%
N#C/C(=C\c1ccc(-c2ccc(S(=O)(=O)N3CCOCC3)cc2)o1)C(=O)NC1CC1,-2%,12µM*,-2,21µM*,-38%,-10%
